Assay results reported in ChEMBL document CHEMBL3988442, “University of Dundee, Small-Polar-MMV Screening Library” (2021).
The whole screen tested about 48,000 compounds, of which about 13,000 (27%) showed an effect of 50% or more. The list shows a part of the results.

System: Wolbachia pipientis
Assay: Anti-Wolbachia Cell-Based Screen
Type: functional
Design: scale not given: in the data most compounds retested in dose-response had high values
Conditions: 5 µM

Row | Compound | Percent Effect
1 | Nc1nc(NCCc2[nH]nc3c2CCCC3)cc(N2CCOCC2)n1 | -17.88%
2 | O=C(NC1CCCN(c2ccccc2Cl)C1)c1ccc(=O)[nH]n1 (configuration not stated) | 90.33%
3 | Cc1cccc(O[C@H]2COCCN(C3CCC3)C2)n1 | 0.8237%
4 | O=S(=O)(Cc1ccccc1F)Cc1nnnn1C1CC1 | 106.9%
5 | COc1c(CNCC(O)c2cccc(F)c2)c(C)nn1C (configuration not stated) | 102.4%
6 | COc1ccccc1NC(=O)c1ccc(C)n1C | 99.48%
7 | O=C(NCc1ccccc1Cn1ccnc1)N1CCOCC1 | -11.31%
8 | CN1CCN(C[C@@H]2OC[C@H]3CN(Cc4ccsc4)CC[C@H]32)CC1.O=C(O)C(F)(F)F.O=C(O)C(F)(F)F.O=C(O)C(F)(F)F | -2.359%
9 | CCNC(=O)C1CCN(c2cc(CC)nc3ccnn23)C1 (configuration not stated) | -6.245%
10 | O=C(Cn1nc2c(cc1=O)CSCC2)NC(Cc1ccccc1)C(=O)O (configuration not stated) | 28.51%
11 | O=C(Nc1ccncc1)NC1CCN(c2ccccc2Cl)C1=O (configuration not stated) | 1.637%
12 | O=C(O)CC(NC(=O)c1cc(Br)c[nH]1)c1ccccc1 (configuration not stated) | 7.291%
13 | COc1ccc(CCC(=O)NCc2cc(C)on2)cc1 | 0.6679%
14 | CN(C(=O)c1ccccc1Cl)C1CCN(c2ccccn2)CC1 | 11.04%
15 | CC(c1ccco1)N(C)Cc1nc2c(cnn2C)c(=O)[nH]1 (configuration not stated) | 2.011%
16 | CCN(C)c1ncnc2c1CCN(S(=O)(=O)c1ccccc1)CC2.O=C(O)C(F)(F)F | 77.11%
17 | Cc1ncncc1C(=O)N1CCCN(Cc2ncc(Cl)n2C)CC1 | 13.88%
18 | N#Cc1c(N2CCCN(C3CCOCC3)CC2)nc2ccccn12 | -1.844%
19 | COc1ncccc1CN1CCc2[nH]cnc2C1CCSC (configuration not stated) | -5.01%
20 | Cc1ccccc1CN(C)C(=O)CN1CCOC(Cn2cccn2)C1 (configuration not stated) | 111%
21 | CN(C)C(C(=O)N1CC(Oc2ccccc2F)C1)c1ccccc1F (configuration not stated) | -4.147%
22 | Cc1cccc(-c2nccn2-c2cccc(CC(=O)O)c2)n1 | -5.138%

Row | Compound | Percent Effect
23 | CN(C)C(=O)NC1COC2(CCN(Cc3nccn3C)CC2)C1 (configuration not stated) | 15.08%
24 | COCc1cc(N(C)Cc2c(C)nn(C)c2C)n2nccc2n1 | 12.12%
25 | CC(C)N(CCNC(=O)c1n[nH]c2ccccc12)C(C)C | 25.98%
26 | COc1ncccc1NC(=O)NC1CCOc2ccccc21 (configuration not stated) | 7.033%
27 | Cn1ccnc1CN1CCCC1c1noc(C2CC2)n1 (configuration not stated) | 3.243%
28 | O=C(O)c1cnc(OCC2CC2)c(Cl)c1 | -32.81%
29 | CCOCCC(=O)N(C)Cc1noc(C(C)C)n1 | -6.768%
30 | O=C(C1CCC2(CCN(Cc3cccnc3)CC2)CO1)N1CCCC1.O=C(O)C(F)(F)F.O=C(O)C(F)(F)F (configuration not stated) | 90.21%
31 | CCc1nc(CN(C)C(=O)NCc2cccc(NC(C)=O)c2)cs1 | -8.024%
32 | Cc1cc(C)n(CCNCc2cc(-c3ccc(Cl)cc3)c[nH]c2=O)n1 | 101%
33 | O=C(NCC1CC1)c1nc(COc2ccc3c(c2)OCO3)no1 | 5.191%
34 | CS(=O)(=O)NC(=O)c1cnc2c(cnn2C2CCCC2)c1 | -4.215%
35 | Cc1nnc(NCc2ccc(Cl)cc2)o1 | -6.045%
36 | CN(C)Cc1nn(C)c2c1CCN(C(=O)c1cnccn1)C2.O=C(O)C(F)(F)F | -5.117%
37 | O=C(CCSc1ccc(F)cc1)NS(=O)(=O)c1ccc2c(c1)OCCO2 | 5.18%
38 | Cc1noc(C)c1CN1CCCC2(CCN(C(=O)N3CCOCC3)C2)C1 (configuration not stated) | 105.6%
39 | O=C(c1ccnnc1)N1C[C@H]2CCC[C@@H](OCc3cccnc3)[C@@H]2C1 | -7.774%
40 | CC(=O)NCc1nn(C)c2c1CN(Cc1ccsc1)C2.O=C(O)C(F)(F)F | -1.224%
41 | CCc1nc(CCNC(=O)Nc2ccc(C(=O)NC)cc2C)cs1 | 3.747%
42 | Cc1c(CNC(=O)c2cn(CCC3CCCCN3)nn2)cnn1C (configuration not stated) | 10.08%
43 | COc1ccc(-c2noc(C(CC(C)C)N3CCCCC3=O)n2)cn1 (configuration not stated) | 9.971%
44 | CC(C)n1[nH]c(=O)c2c1NC(=O)CC2c1ccc2ncccc2c1 (configuration not stated) | 8.497%

Row | Compound | Percent Effect
45 | CSCC(=O)N1CCN(CC(O)C(C)(C)C)CC1 (configuration not stated) | -10.26%
46 | CCn1nc(C)c2ccn(CC(=O)NC3CCCC3)c(=O)c21 | -1.508%
47 | O=C(NCCCn1cccn1)C1(c2ccc(Br)cc2)CC1 | -2.807%
48 | CN1CCN(CC2CC2)C(=O)c2cnc(N3CCCCC3)nc21 | 8.561%
49 | CO[C@@H]1CC[C@H]2[C@H]1OCCN2Cc1ccc(F)c(F)c1.O=C(O)C(F)(F)F | 101.8%
50 | CC(C)(C)CN1CCC[C@H]1c1nc(-c2cncnc2N)no1 | -5.651%
51 | COc1ccc(-c2cc(C3CCNCC3)ccn2)cc1.Cl | 126.8%
52 | Cc1ccccc1C(CC(=O)NCc1nnc(N)s1)c1ccccc1 (configuration not stated) | 1.078%
53 | O=C(NCc1ccc(OCC2CC2)nc1)Nc1c(F)cccc1F | -3.933%
54 | O=C1NCCN(C(=O)CN2CCOC2=O)C1c1cccc(F)c1 (configuration not stated) | 1.4%
55 | O=C(NC1(c2nnn(CCO)n2)CCCC1)c1ccccc1 | -5.354%
56 | O=C(CCCc1nc2ccccc2[nH]1)N1CCCC(n2cccn2)C1 (configuration not stated) | -6.233%
57 | Cc1cc(C(=O)N2CCCC(N3CCCCCC3)C2)nn1C(C)(C)C (configuration not stated) | -14.1%
58 | CC(C)C1CN(C(=O)c2ccsc2)CCS1 (configuration not stated) | 1.544%
59 | COCCN(Cc1ccoc1)C(=O)CSc1ccc(F)cc1 | 117.6%
60 | CN(C)C(=O)Cc1ccccc1NCc1cccc2cccnc12 | -12.16%
61 | O=S1(=O)c2cccnc2OC(COc2ccccc2)CN1CC1CC1 (configuration not stated) | 113.6%
62 | Cc1noc([C@]23COC[C@H]2CN(C(=O)COC2CCCC2)C3)n1 | 97.21%
63 | O=c1oc(-c2ccc(F)cc2)nn1CCc1ccccn1 | -9.185%
64 | COc1ccccc1CN(C)c1nc2c(cnn2C)c(=O)[nH]1 | -4.184%
65 | Cc1nn(C)c(N(C)C)c1CNCc1cccc(Cn2ccnc2)c1 | 81.6%
66 | COc1ccc(CN2CCCC2)cc1Oc1ccc(NC(C)=O)cc1 | -0.1715%

Row | Compound | Percent Effect
67 | COc1ccc(-c2cc(C3CCN(C(C)=O)CC3)ccn2)cc1 | 135.1%
68 | Cc1cc(C)cc(NC(=O)N(CCC#N)CCCN(C)C)c1 | 13.87%
69 | Cc1cc(C)n(CC2CN(CC(=O)NC(C3CC3)C3CC3)CCO2)n1 (configuration not stated) | 97.21%
70 | CC(C(=O)NCc1ccc(-n2cncn2)nc1)n1ccnc1 (configuration not stated) | -4.71%
71 | CCN1CC(C(=O)N2CCc3cc(C(=O)N(C)C)n(C)c3C2)CCC1=O (configuration not stated) | 22.54%
72 | O=C(CN1CCCC(c2ncc[nH]2)C1)NCC(F)(F)F (configuration not stated) | -4.538%
73 | CC(=O)N1CCOC2(CCCN(C(=O)CCN3CCCCC3)C2)C1 (configuration not stated) | -17.75%
74 | Cc1ccc(CN2Cc3nccn3CC(Cn3cncn3)C2)s1.O=C(O)C(F)(F)F (configuration not stated) | 96.42%
75 | CN(Cc1ccc(Cl)s1)C(=O)Nc1ccc(N(C)C)nc1 | 10.16%
76 | CC(=O)N1Cc2ccccc2CC1C(=O)Nc1ccc(C)cn1 (configuration not stated) | -8.335%
77 | CN(Cc1nnc2n1CCC2)C(=O)c1ccc(=O)n(C)n1 | -6.286%
78 | CS(=O)(=O)c1snnc1C1CCCN(Cc2ccncc2)C1 (configuration not stated) | 95.13%
79 | Cc1ccc(OCC(O)CNC(=O)C2(c3ccc(F)cc3)CC2)cc1 (configuration not stated) | -8.798%
80 | COCCn1c(=O)n(Cc2ccc(Cl)s2)c2cc(C(=O)O)ccc21 | 5.462%
81 | O=C(NCCc1ccccn1)NC1CCN(c2ccccc2)C1=O (configuration not stated) | 10.23%
82 | Cn1cc(CN2CCCCC2c2ccc(-c3cccc(Cl)c3)nc2)cn1 (configuration not stated) | 64.04%
83 | Cn1ncc2c(N3CCC(CCO)CC3)nc(C(C)(C)C)nc21 | -3.712%
84 | CCN1C(=O)CC(c2cnn(C)c2)C12CCN(C(=O)C1CC=CC1)CC2 (configuration not stated) | -6.196%
85 | Cc1ccc(CN(CC(=O)NCC2CCOC2)c2ccc(F)cc2)o1 (configuration not stated) | -9.674%
86 | CCn1cc(C(=O)n2nc(C)cc2C)c(S(=O)(=O)N2CCCCC2)n1 | -19.19%
87 | COCCOC(=O)N1CCn2nc(CN(C)Cc3nccs3)cc2C1 | 91.56%
88 | COc1ccc2c(c1)CC(C1CCOCC1)N(C(=O)c1cnccn1)C2 (configuration not stated) | 143.6%

Row | Compound | Percent Effect
89 | COc1ccc(CCNC(=O)C2CCCOC2)c(Cl)c1 (configuration not stated) | 0.5663%
90 | O=C(O)CCCc1ccc2c(c1)CC(=O)N2 | -9.679%
91 | Cc1ccc(CN2C[C@H]3CN(CC4CCN(C)CC4)C(=O)[C@H]3C2)s1 | -10.19%
92 | O=C(CCc1cc(Br)cs1)NCCCn1ccnc1 | -0.5451%
93 | Cn1cccc1C(O)CNS(=O)(=O)Cc1ccccc1 (configuration not stated) | -5.113%
94 | CCOCc1nc2c(c(NC(CC)c3ccnn3C)n1)CCNCC2 (configuration not stated) | -1.595%
95 | C=C/C=c1\c(=C/C)oc2c(NCc3ccccc3)ncnc12 | 107.1%
96 | c1coc(CN2CC[C@@H]3O[C@@H](COCC4CCOCC4)CC[C@@H]32)c1 | 95.89%
97 | Cc1noc(C)c1CN1CCc2cnn(C)c2C1COCC1CC1.O=C(O)C(F)(F)F.O=C(O)C(F)(F)F (configuration not stated) | -11.43%
98 | Cc1cc(C)nc(N2CCOC(C)(C(=O)N(C)C)C2)n1 (configuration not stated) | 205.4%
99 | O=C(C(c1ccccc1)N1CCc2cncnc2C1)N1CCCCC1 (configuration not stated) | -0.8294%
100 | COCC(=O)N1CCC(c2nc3ccc(-c4ccncc4)cn3n2)CC1.O=C(O)C(F)(F)F | 3.081%
101 | CCC(=O)N1CCC(n2cc(C(C)(C)O)nn2)CC1 | -6.105%
102 | COCC1CC2(CCN(C(=O)c3occc3C)CC2)CN1C(C)C.O=C(O)C(F)(F)F (configuration not stated) | 98.04%
103 | O=C(Cc1cccs1)NCC1COCc2c(-c3ccoc3)nnn2C1 (configuration not stated) | -2.287%
104 | COCCNC(=O)C1(CCCc2cccnc2)CCCN1C (configuration not stated) | 112.4%
105 | Cc1cc(NCCO)nc(N2CCC(Cc3ccccc3)CC2)c1C#N.O=C(O)C(=O)O | -4.494%
106 | CCOc1ccc(Br)cc1-c1cc(N)[nH]n1.Cl | 161.1%
107 | COCCNC(=O)[C@@H]1CC[C@@H]2[C@@H](CCN2Cc2cnn(C)c2)O1 | -9.722%
